Bioassay records from PubChem BioAssay.
Pf growth 96h: P. falciparum growth inhibition at 96 hour, primary screen for plastid delayed-death inhibitors | AID 504834 | Potency, µM (highest dose often 28.7 µM), without a hit: at the top dose activity change, negative = inhibition, hits mostly inhibitors | P. falciparum luciferase reporter growth, 96 h | hit rate 6.9% among 320,000; also: potency is read from the fitted curve at half-maximal effect; % is scaled to controls: 0 for no effect and ±100 for the full control effect
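Erythrocytes infected with luciferase-expressing P. falciparum were dispensed at 2% hematocrit and 0.05% parasitemia (final), then incubated with compounds 96 hours at 37 C in 5% CO2. Luminescence after detection reagent addition reported growth.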
Shiga inhibitor: inhibitors of Shiga toxin in Vero cells; hit rate 9.2% among 290,000; inhibition, % at 38.7 µM; Vero cells, Shiga toxin protein synthesis inhibition reporter; in the data active = inhibition mostly above about 28%, no sharp cut-off; inactive = mostly below about 43%; also: 0% is about no effect
Cycloheximide cs: affects cycloheximide protein synthesis inhibition readout, counter-screen. max response, %. hit rate 12% among 300,000. cell reporter, cycloheximide protein synthesis inhibition counterscreen; in the data active = max response mostly above about 13%, no sharp cut-off; inactive = mostly below about 14%; also: read at 38.3 µM for the half of the compounds with a filed dose; 0% is about no effect
Pf growth 48h: P. falciparum growth inhibition at 48 hours (one generation); Potency, µM (top dose mostly 28.7 µM), for inactives: top-dose activity change, negative = inhibition, usual class: inhibitors; hit rate 5.9% among 310,000; P. falciparum luciferase growth in erythrocytes, 48 h; also: potency is read from the fitted curve at half-maximal effect; % is scaled to controls: 0 for no effect and ±100 for the full control effect
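First compound was added to culture medium, then infected red cells at 0.1% parasitemia and 2% hematocrit (final). After incubation at 37 C under 5% CO2, luciferase detection reagent was dispensed and light output recorded.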
NS1 function inh: blocks influenza NS1 protein function. hit rate 0.4% among 270,000. Potency, µM (highest dose often 46.1 µM), for inactives: top-dose activity, positive = more growth; calls by dose curve; also: potency is read from the fitted curve at half-maximal effect; actives are rising curves; nearly all actives have a fitted effect of over 50% in size
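In this qHTS, NS1 from influenza A is expressed in budding yeast, where it slows growth. Cells are switched from glucose to 2% galactose medium (pH 6.0, -URA), treated with compound, and growth recovery is read at OD600.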
Numbers without * were called inactive; i = inactive; u = inconclusive; x = not tested or not shown; + = active, no number; ! = a repeat was not active. Only some compounds are listed: those with a hit (about 21% of all), similar ones and a draw of the others. Unless noted, calls follow the shape of the dose curve; as a rule, active = well fitted inhibition curve with a large enough effect; inconclusive = small, poorly fitted or top-dose-only effect, or another doubt; inactive = no such curve, though single readings can be large or run the other way.

SMILES | Pf growth 96h | Shiga inhibitor | Cycloheximide cs | Pf growth 48h | NS1 function inh
COc1ccc(OC)c(C(O)C2CCCCN2)c1 (stereo unspecified) | 3.3µM* | x | -5 | u | 1%
CC(Oc1ccc(Cl)cc1Cl)c1nc(-c2ccc(NC(=O)c3cccnc3)cc2)no1 (stereo unspecified) | 9% | -5 | -2 | 3.3µM* | -57%
Cc1cccc(NC(NC(=O)c2ccccc2[N+](=O)[O-])C(Cl)(Cl)Cl)c1 (stereo unspecified) | -5% | -17 | 1 | -23% | -18%
CC/C(=N/Nc1cccc(Cl)c1)c1cnnc(SC)n1 | u | -2 | -2 | u | 9%
CCCCNC(=O)CSc1nnc(-c2ccc(S(=O)(=O)N3CCCC3)cc2)n1C | 17% | -2 | 1 | u | 1%
NS(=O)(=O)c1ccc(CNC(=O)CSc2nc3ccc(Cl)cc3[nH]2)cc1 | u | 2 | -1 | -10% | 27%
COc1ccc2nc(NC(=O)C3CCN(C(=O)c4ccco4)CC3)sc2c1 | u | 144* | 36* | 4% | -14%
COc1ccccc1N1CCN(C(=O)c2ccc(C(C)(C)C)cc2)CC1 | x | -2 | -2 | u | -39%
CC(=O)Nc1ccc(Oc2ncccn2)cc1 | x | x | x | x | 6%
COc1ccc(-n2c(-c3ccc(C)cc3)nc3ccccc3c2=O)cc1 | u | 58* | 32* | 0% | -4%
CN(CCCC(=O)O)S(=O)(=O)c1ccc2c(c1)C(=O)c1cc(S(=O)(=O)N(C)CCCC(=O)O)ccc1-2 | -13% | x | -2 | 18% | u
COC(=O)C1=C(c2ccc(C(C)=O)cc2)C[C@@H]2CC[C@H]1N2C(=O)NCc1ccc2c(c1)OCO2 | 3.3µM* | x | x | 12µM* | x
COc1ccc(S(=O)(=O)N2CCCCCC2)cc1NC(=O)Cc1cc(OC)c(OC)c(OC)c1 | 3.7µM* | -3 | 1 | u | 15%
Fc1ccccc1/C=N/n1c(COc2ccccc2)n[nH]c1=S | 8% | -6 | -1 | x | 0%
COc1ccc(CN2CCCC(C(=O)c3ccc(Cl)cc3)C2)c(O)c1 (stereo unspecified) | -72% | -12 | -3 | 0.83µM* | -11%
CCCCn1c(N)c(N(CCOC)C(=O)c2cccc(N3C(=O)c4ccccc4C3=O)c2)c(=O)[nH]c1=O | 13% | x | x | -5% | x
O=C(O)CCCNC(=O)c1cccc(C(=O)NCCCC(=O)O)n1 | u | -10 | -3 | -2% | 4%
COc1ccc(CCNC(=O)CN(c2cccc([N+](=O)[O-])c2)S(C)(=O)=O)cc1OC | 87% | 22 | -2 | 4% | 1%
CCc1ccc(-n2cc(-c3ccc(F)cc3)[n+]3c2SCCC3)cc1 | u | -14 | -2 | 1.5µM* | 1%
Cc1ccc(-c2cn(-c3ccccc3)c3[n+]2CCCS3)cc1 | 0.37µM*! | 32 | -3 | 1µM* | 15%
O=C(/C=C\Nc1ccc2c(c1)OCO2)c1ccc(Cl)s1 | 13% | 71* | 57* | 487% | x
COc1ccccc1CNC(=O)CSc1ccc(-c2cccc([N+](=O)[O-])c2)nn1 | 0% | -8 | -5 | -4% | x
COCCn1c(C)cc(C(=O)CSc2nnc(-c3cccnc3)n2-c2ccccc2F)c1C | -27% | 19 | -4 | 10µM* | 5%
O=C(c1cnn2c(C(F)(F)F)cc(-c3ccc4c(c3)OCO4)nc12)N1CCCCC1 | 8.3µM* | 3 | -4 | 0% | -14%
N=c1n(CC(=O)c2cccs2)c2ccccc2n1Cc1ccccc1 | 4.7µM* | -18 | 0 | u | 13%
SMILES | Pf growth 96h | Shiga inhibitor | Cycloheximide cs | Pf growth 48h | NS1 function inh
S=C(NCCc1ccccc1)Nc1ccc(Cl)cc1 | 39% | 54 | 53* | 40% | -20%
O=C(Nc1cccnc1)c1cc(-c2cccnc2)nc2ccc(Br)cc12 | 1.2µM* | 31 | -3 | 1.2µM* | -4%
CCOC(=O)c1c(NC(C)=O)sc2c(OCC(O)CN(CC)CC)c(Br)ccc12 (stereo unspecified) | 7.4µM* | -28 | -25 | -21% | x
CC(Sc1nnnn1-c1ccccc1)C(=O)NC1CCCC1 (stereo unspecified) | 20% | x | x | -2% | x
O=C(Nc1cc(-c2ccccc2)[nH]n1)c1ccccc1 | 23% | 79* | 34* | 61% | -48%
CC(C)Cc1nc(N2CCN(C(=O)c3ccco3)CC2)c(C#N)c2c1CCCC2 | -18% | 23 | 19 | u | -11%
Cc1ccc(CNC(=O)CNS(=O)(=O)c2cccc3nsnc23)cc1 | 97% | -5 | -2 | 21% | 6%
O=C1CC2(CCN(C(=O)c3cccc([N+](=O)[O-])c3)CC2)Oc2ccccc21 | -2% | x | x | -15% | x
NS(=O)(=O)c1cccc(NC(=O)COC(=O)CN2C(=O)c3ccccc3C2=O)c1 | -9% | x | x | -13% | x
O=C1c2ccccc2OC2(C=Cc3ccccc3O2)N1Cc1ccccc1 (stereo unspecified) | 4.1µM* | -10 | -3 | x | 2%
CN1CC=C(c2c[nH]c3ccccc23)CC1 | 24% | -6 | -1 | 2.6µM* | u
COC(=O)C1=C(c2ccc3ccccc3c2)C[C@@H]2CC[C@H]1N2C(=O)NCc1ccc(F)cc1 | u | x | x | 8.3µM* | x
Cc1cccc(NCc2ccccc2OCc2ccccc2F)c1 | 52% | -4 | 6 | -21% | 1%
CCOC(=O)C1=NN(C(C)=O)C2(CC(=O)N(c3ccc(C)c(C)c3)C2=O)C1 (stereo unspecified) | 60% | -11 | -2 | -9% | 8%
Cc1ccc(CSCC2Nc3ccc(C(=O)N4CCN(c5cccc(C)c5)C(C)C4)cc3NC2=O)cc1 (stereo unspecified) | 14% | -2 | -6 | u | 17%
Cc1ccc(CNc2cc(-c3nn4c(C)nnc4s3)ccc2C)s1 | u | 13 | 8 | 12µM* | -70%
CCOC(=O)CSc1nc2sc3c(c2c(=O)n1-c1ccc(C)cc1)CCN(C)C3 | 2.3µM* | -11 | 1 | 4.7µM* | 4%
C/C(=N\Nc1nc(C)cc(C)n1)c1ccc(C)o1 | u | 29 | 21* | -47% | 3%
COc1cccc(N/C=C/C(=O)c2ccc(OC)c(OC)c2)c1 | u | 46* | 27* | -15% | -59%
O=C1NC2(CCN(Cc3ccccc3)CC2)Oc2ccccc21 | u | -23 | 4 | u | x
N#Cc1ccc(CSc2ccc(S(=O)(=O)N3CCCC3)cn2)cc1 | -29% | x | x | -22% | x
CCOC(=O)C1CCN(CC(O)COc2ccc(S(=O)(=O)N3CCCC3)cc2[N+](=O)[O-])CC1 (stereo unspecified) | u | x | x | 8.3µM* | x
COc1ccc(C(CC(=O)N2CCOCC2)c2c(OC)cc(OC)c3c(-c4ccccc4)cc(=O)oc23)cc1 (stereo unspecified) | u | -1 | -3 | 10µM* | -8%
O=C(NN=C1CCCC1)c1cccs1 | 95% | 91* | 63* | 26% | 21%
COC(=O)c1ccc(COc2ccc(/C=N/Nc3cccc(C(=O)O)c3)cc2)cc1 | i | 109* | 84* | 413% | -5%
COc1ccc(NC(=O)c2cc(-c3ccncc3)nc3ccc(Br)cc23)cc1OC | 31% | 30 | -1 | 13µM* | -1%
COc1ccc(C(=O)COC(=O)c2ccc(NC(C)=O)cc2)cc1[N+](=O)[O-] | u | -3 | 6 | 7% | -12%
CCN1CCN(S(=O)(=O)c2ccc(Cl)c(C(=O)N(C)Cc3ccco3)c2)CC1 | 58% | x | x | 3% | x
COc1ccc(C2=NN(C(N)=S)C(c3ccccc3)C2)cc1 (stereo unspecified) | 21% | 51* | 32* | u | x
c1ccc(-c2nnc(SCCC3OCCCO3)o2)cc1 | 84% | 104* | 43* | 272% | 10%
